CHO-K1 Ca antag: counter-screen for M1 antagonists: effect in parental CHO-K1 cells; inhibition, % at 3 µM; ATP-induced calcium, Fluo-8 fluorescence; 360,000 compounds, 0.6% hits; AID 602250;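 active means inhibition above a per-plate cutoff, the plate's mean sample inhibition plus 3 SD, cut at about 24% in these data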
CHO-K1 Ca PAM: nonselective calcium activators in parental CHO-K1 cells, primary screen, counter-screen for M1 PAM project, cell-based, Fluo-8 calcium fluorescence, full deck, 1536-well; AID 602247, 2012; activation, % at 3 µM; ATP EC20; 0% at ATP EC20, 100% at ATP max; 360,000 compounds, 0.02% hits;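 active means activation above the run cutoff, the mean activation of all test compounds plus 3 SD, cut at about 40% in these data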;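 further: peak over basal fluorescence ratio in a 140 s read after ATP addition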
CHRM4 agonist: human M4 muscarinic receptor agonists, primary screen, CHO-K1 cells, Fluo-8 calcium fluorescence. Muscarinic acetylcholine receptor M4 (Homo sapiens), P08173. CHO-K1 hM4/Gqi5; vehicle 0%, full acetylcholine response 100%. activation, % at 3 µM. 360,000 compounds, 0.14% hits;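 active means activation above the run mean over all test wells plus 3 SD, cut at about 32% in these data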;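 further: peak over basal fluorescence ratio per well then scaled between controls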
Target sequence (P08173 whole entry, looked up): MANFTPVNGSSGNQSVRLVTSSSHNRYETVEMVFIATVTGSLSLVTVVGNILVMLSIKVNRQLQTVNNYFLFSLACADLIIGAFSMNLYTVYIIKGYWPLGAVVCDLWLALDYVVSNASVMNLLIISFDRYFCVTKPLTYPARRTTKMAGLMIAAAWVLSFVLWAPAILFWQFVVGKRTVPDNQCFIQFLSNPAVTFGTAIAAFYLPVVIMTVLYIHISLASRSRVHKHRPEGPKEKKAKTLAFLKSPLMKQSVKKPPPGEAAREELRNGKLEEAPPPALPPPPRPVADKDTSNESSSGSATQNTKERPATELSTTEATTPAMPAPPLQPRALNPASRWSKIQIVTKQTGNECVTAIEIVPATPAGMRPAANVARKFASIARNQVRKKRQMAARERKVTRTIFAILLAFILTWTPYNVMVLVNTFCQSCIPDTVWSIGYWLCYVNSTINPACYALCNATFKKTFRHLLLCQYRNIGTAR
M1 ag parental: counter-screen for M1 agonists: effect in parental CHO-K1 cells | Fluo-8 calcium fluorescence; scaled to maximal ATP response, vehicle zero | activation, % at 3 µM | 360,000 compounds, 0.48% hits | AID 602248, 2012; in the data active means activation above about 15%;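 further: untransfected CHO-K1 host cells lacking M1 receptor as counterscreen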
CHRM4 PAM: human M4 muscarinic receptor positive allosteric modulators, primary screen, CHO-K1 cells, Fluo-8 calcium fluorescence; CHO-K1 hM4/Gqi5, ACh EC20; 0% = ACh EC20, 100% = maximal ACh; activation, % at 3 µM; 360,000 compounds, 0.4% hits;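 active means activation above its plate's cutoff, the mean activation of sample wells plus 3 SD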
M4 antag: human M4 muscarinic receptor antagonists, primary screen, CHO cells, Fluo-8 calcium fluorescence. CHO-hM4 cells, ACh EC80. inhibition, % at 3 µM. AID 624125, 2012. 360,000 compounds, 0.73% hits. Muscarinic acetylcholine receptor M4 (Homo sapiens), P08173;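 active means inhibition above its plate's cutoff, the mean inhibition of sample wells plus 3 SD, cut at about 27% in these data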
A number is an active result; i = inactive. This is a sample that favours compounds with a hit; in the whole collection about 2% have one here.

SMILES | CHO-K1 Ca antag | CHO-K1 Ca PAM | CHRM4 agonist | M1 ag parental | CHRM4 PAM | M4 antag
Cc1noc(C(=O)Nc2ccc(F)c(Cl)c2)c1Cl | i | i | i | i | i | 95.2
Nc1nc2ccc(Cl)cc2cc1C(=O)NCc1ccc(Oc2ccccc2)cc1 | 28 | i | i | i | i | i
COc1ccc(C2C=C(c3ccc(Br)cc3)Nc3nc(N4C(=O)CCC4=O)nn32)cc1 (stereo not drawn) | 33 | i | i | i | i | i
O=C(NC1CCCCC1)N1CCC(c2nc3ccccc3[nH]2)CC1 | i | i | i | i | i | i
O=C(Nc1ccc(Cl)c(Cl)c1)Nc1ccc([N+](=O)[O-])cn1 | i | i | i | i | i | i
COCCNCC(=O)N1c2ccccc2Sc2ccccc21 | i | i | i | i | i | 30.9
CCn1cc(C(=O)NCCCOC)c(=O)c2cc(S(=O)(=O)N(C)C3CCCCC3)ccc21 | i | i | i | i | i | i
CNC(=S)N/N=C/c1ccc(C(C)C)cc1 | i | i | i | i | i | i
CN(CC1COCCO1)C(=O)c1cc(COc2c(F)cccc2F)on1 (stereo not drawn) | i | i | i | i | 23 | i
CCc1ccc(OC2(C)CCN(Cc3ccccc3OC(F)F)C2)cc1 (stereo not drawn) | i | i | i | i | i | i
Cn1c(N)c(C(=O)NCc2ccccc2)sc1=S | i | i | i | i | 35.8 | i
O=C(NCc1nc(-c2ccc(C(F)(F)F)cc2)no1)Nc1cc(Cl)cc(Cl)c1 | 35.0 | i | i | i | i | i
O=C(OCc1ccccc1)N1Cc2ccnnc2CC1c1ccccc1Br (stereo not drawn) | 32.5 | i | i | i | i | i
COc1ccc(CCC(=O)OCC(=O)Nc2sccc2C(N)=O)cc1OC | 25.5 | i | i | i | i | i
COc1ccccc1OCc1ccc(C(=O)N2CCOCC2)o1 | i | i | i | i | i | i
CCOC(=O)C1CCN(C(=O)COc2ccc(Cl)cc2C)CC1 | i | i | i | i | i | i
CCCCC(=O)OCc1c(-c2cccc(OC)c2)ncc2ccccc12 | i | i | i | i | i | i
Cc1cc(C)c(S(=O)(=O)c2ccc(Cl)cc2)c(Cl)n1 | i | i | i | i | i | i
COCCOc1cc(N(CC(=O)N(C)C)S(=O)(=O)c2ccccc2)c(Cl)cc1Cl | i | i | i | i | i | i
CC(=O)Oc1ccccc1N(C(C)=O)S(=O)(=O)c1ccc2ccccc2c1 | i | i | i | i | i | i
Oc1ccccc1CNc1cnc2ccccc2c1 | i | i | i | i | i | i
COc1cc(/C=C2\SC(=Nc3ccccc3)N(CCc3c[nH]c4ccccc34)C2=O)ccc1OC(C)C(=O)O (stereo not drawn) | i | i | i | i | i | i
COc1cc(NC(=O)c2cccs2)c(C(=O)OCC(=O)c2cc(C)n(-c3ccc(F)cc3)c2C)cc1OC | i | i | i | 17 | i | i
COC(=O)CN(c1cc([N+](=O)[O-])ccc1OC)S(C)(=O)=O | i | i | i | 16.8 | i | i
CCC(=O)N1CCc2cc(S(=O)(=O)NCCC(=O)N3CCN(c4cccc(C)c4)C(C)C3)ccc21 (stereo not drawn) | i | i | i | 16 | i | i
SMILES | CHO-K1 Ca antag | CHO-K1 Ca PAM | CHRM4 agonist | M1 ag parental | CHRM4 PAM | M4 antag
CCOC(=O)C1CCN(Cc2ccc(OCc3ccccc3)cc2)CC1 | i | i | i | i | i | 39
Nc1[nH]n2c(=O)cc(-c3ccccc3)nc2c1N=Nc1ccc(S(N)(=O)=O)cc1 | 25 | i | i | i | i | i
CC(=O)NNC(=O)c1cc2c3ccccc3n(C)c2s1 | i | i | i | i | i | i
NC(=O)c1ccccc1NC(=O)c1ccccc1Cl | i | i | i | i | i | i
CCNS(=O)(=O)c1ccc(CCC(=O)Nc2cc(Cl)ccc2Oc2ccccc2)cc1 | i | i | i | i | i | 27.6
CC(C)CN(CC(C)C)c1nc(N)c(C#N)c(CC#N)c1C#N | i | i | i | i | 27.5 | i
CC(=O)c1ccc(Nc2nc3ccccc3nc2NS(=O)(=O)c2cccs2)cc1 | i | i | i | i | i | i
CC(C)=CCCC(C)NC(=O)NC1CCCCC1 (stereo not drawn) | 24.6 | i | i | i | i | i
Cc1ccc(NC(=O)N(C2=NCC(C)S2)c2ccccc2)cc1 (stereo not drawn) | i | i | i | i | i | i
COc1ccc(NS(=O)(=O)c2ccc(C(=O)N(C)Cc3cccs3)cc2)cc1 | i | i | i | 20 | i | i
CCOC(=O)c1ccc(CNCc2ccccc2)cc1 | i | i | i | i | i | 40
CCOC(=O)c1ccc(CNCc2ccc(Br)cc2)cc1 | i | i | i | i | i | i
CCN(CC)S(=O)(=O)c1ccc(S(=O)(=O)N2CCN(C(=O)c3ccco3)CC2)cc1 | i | i | i | i | i | 29.4
O=C1C(F)=CC(COC(c2ccccc2)(c2ccccc2)c2ccccc2)OC1n1cc(F)c(=O)[nH]c1=O (stereo not drawn) | i | i | i | i | i | 34
COc1cccc(OCCn2cc(C(=O)c3ccco3)c3ccccc32)c1 | i | i | i | i | i | i
Cc1ccc(S(=O)(=O)NCCc2ccncc2)cc1C | i | i | i | 18 | i | i
CCOC(=O)CSc1nc(C)[nH]c1[N+](=O)[O-] | i | i | i | i | i | i
CCNC(=S)NC1CC2CCCC(C1)N2CCc1ccccc1 (stereo not drawn) | i | i | i | i | i | 37.5
CC1(C)CC(=O)C2=C(C1)NC(SCC(=O)Nc1ccccc1)=C(C#N)C21CCCCC1 | i | i | i | i | i | i
O=C(Nc1ccc(O)c(-c2nc3ccccc3s2)c1)C1=COCCO1 | i | i | i | i | i | 79
COc1ccnc(Oc2ccccc2)c1C(N)=O | 26.7 | i | i | i | i | i
Cc1onc(-c2ccccc2)c1C(=O)Nc1ncc([N+](=O)[O-])s1 | i | i | i | 16 | i | i
COc1ccccc1S(=O)(=O)N1CCNC(=O)C1 | i | i | i | i | i | i
COc1ccc(Oc2nnc(-c3ccccc3)cc2C#N)cc1 | i | i | i | i | 26.7 | i
Cc1ccn2c(-c3csc(NCc4ccccc4)n3)c(C)nc2c1 | 25 | i | i | i | i | i
SMILES | CHO-K1 Ca antag | CHO-K1 Ca PAM | CHRM4 agonist | M1 ag parental | CHRM4 PAM | M4 antag
CCC1CCCCN1CCCNC(=O)c1cn(CC)c2ccc(S(=O)(=O)N3CCc4ccccc4C3)cc2c1=O (stereo not drawn) | i | i | i | i | i | 31
COc1ccc(N(CC(=O)Nc2ccc(F)c(Cl)c2)S(=O)(=O)c2c(C)noc2C)cc1 | 26 | i | i | i | i | i
O=C(CN1CCN(S(=O)(=O)c2ccc(Br)cc2)CC1)Nc1ccc(F)cc1 | i | i | i | i | i | i
Clc1ccccc1-c1nc(-c2ccccc2)n[nH]1 | i | i | i | i | i | i
Nc1ccc(S(=O)(=O)N2CCCC2)cc1 | i | i | i | i | i | i
CC1(C(O)(C#CC[N+]2(C)CCCCC2)c2ccccc2)CCCC1 (stereo not drawn) | i | i | i | i | i | 99
CC(=O)Oc1c(Cl)c(N2CCOCC2)c(OC(C)=O)c2ccccc12 | i | i | i | i | i | i
O=C(NOC(=O)c1ccccc1Cl)c1cccs1 | i | i | i | i | i | i

Bioassay records (PubChem)
